Test systems include PRKCE; PRKCH; PRKCI; PRKCQ; PRKD1; PRKD2; PRKD3; PRKG1; PRKG2.
Common to all, as to details: concentration: 1 μM, replicates: in singlicate; n = 1
In a further assay the test system is T1, PRKR.
T1 construct: gene EIF2AK2

Molecules are shown by their SMILES.
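Note: KINOMEscan kinase panel screen.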

Take `CN1C(=O)C(Nc2cc(Cl)c(O)c(Cl)c2)=C(c2ccc(Cl)cc2)C1=O` [SB-404321]: the “%Inh” value was 0% with PRKCE; 0% in the assay on PRKCH; 3% with PRKCI; 0% in the assay with PRKCQ; 54% in the assay with PRKD1; 0% with PRKD2. Moreover, the “%Inh” value was determined as 0% with PRKD3, 0% with PRKG1, 0% in the assay on PRKG2 and 4% in the assay on PRKR.
Take `Nc1ncnc2c1ncn2-c1ccc(Cl)cc1` [AH2635]: the “%Inh” value with PRKCE came to 0%; in the assay with PRKCH, 0%; in the assay with PRKCI, 6%; in the assay on PRKCQ, 0%; with PRKD1, 0%; with PRKD2 it was 0%. The “%Inh” value in the assay on PRKD3 was found to be 0%; in the assay on PRKG1 it was 2%; in the assay on PRKG2, 0%; in the assay with PRKR, 0%.
As to `O=C(Nc1ccc2c(c1)OCO2)NC1CCN(c2ccnc(NCc3ccc(F)cc3)n2)CC1` [GSK1379859], the “%Inh” value with PRKCE turned out to be 0%; in the assay with PRKCH, 16%; with PRKCI, 0%; with PRKCQ, 18%; in the assay with PRKD1 it was 0%; in the assay on PRKD2, 0%. Besides, the “%Inh” value worked out at 34% in the assay with PRKD3, 0% in the assay with PRKG1, 0% in the assay with PRKG2 and 0% in the assay with PRKR.
As to `Cc1ccccc1COc1cc(-n2cnc3cc(Cl)ccc32)sc1C(N)=O` [GW813349], the “%Inh” value with PRKCE is 2%; in the assay with PRKCH, 0%; with PRKCI, 20%; with PRKCQ, 1%; in the assay with PRKD1 it was 7%; with PRKD2, 0%. In addition, the “%Inh” value in the assay with PRKD3 came to 0%; in the assay with PRKG1, 8%; in the assay with PRKG2, 7%; in the assay on PRKR, 0%.
In the case of `COc1cc2ncn(-c3cc(OCc4ccc(S(C)(=O)=O)cc4)c(C(N)=O)s3)c2cc1OC` [GW869979], the “%Inh” value in the assay with PRKCE was 20%; in the assay on PRKCH, 0%; in the assay with PRKCI it was 12%; in the assay with PRKCQ, 0%; with PRKD1, 0%; in the assay with PRKD2, 0%. Moreover, the “%Inh” value with PRKD3 was determined as 18%; in the assay with PRKG1, 0%; in the assay on PRKG2, 0%; in the assay on PRKR, 0%.
Take `O=C(Nc1n[nH]c2nc(-c3ccccc3)c(Cl)cc12)C1CC1` [SB-734909]: the “%Inh” value in the assay on PRKCE came out at 10%; in the assay with PRKCH it was 0%; in the assay with PRKCI, 0%; in the assay on PRKCQ it was 0%; in the assay on PRKD1, 0%; with PRKD2, 35%. Besides, the “%Inh” value in the assay with PRKD3 is listed as 5%; with PRKG1 it was 6%; in the assay with PRKG2, 20%; with PRKR it was 0%.
Turning to `Cc1nnc(-c2ccc3ncn(-c4ccc(S(C)=O)cc4)c3c2)o1` (stereo not shown), the “%Inh” value in the assay on PRKCE came to 3%; in the assay on PRKCH, 4%; with PRKCI it was 0%; in the assay on PRKCQ it was 3%; in the assay with PRKD1 it was 0%; in the assay with PRKD2 it was 35%. In addition, the “%Inh” value in the assay on PRKD3 is 0%; in the assay with PRKG1, 0%; in the assay with PRKG2, 13%; in the assay on PRKR it was 0%.
For the compound `Nc1nccc2scc(-c3ccc4c(c3)CCN4C(=O)Cc3ccccc3)c12` [GSK2576924], the “%Inh” value is given as 0% in the assay on PRKCE; 31% with PRKCH; 20% in the assay on PRKCI; 0% in the assay on PRKCQ; 0% with PRKD1; 16% with PRKD2. Further, the “%Inh” value was found to be 11% in the assay with PRKD3, 10% in the assay with PRKG1, 12% in the assay with PRKG2 and 8% with PRKR.
For the compound `CCC(=O)c1c(-c2ccccc2)c2cc(Cl)ccc2c(=O)n1Cc1cc(S(C)(=O)=O)n(CC(N)=O)n1`, the “%Inh” value was 0% in the assay on PRKCE; 80% in the assay with PRKCH; 12% in the assay on PRKCI; 0% with PRKCQ; 0% in the assay with PRKD1; 0% with PRKD2. For the same compound, the “%Inh” value with PRKD3, in the assay on PRKG1, in the assay on PRKG2 and in the assay with PRKR was 0% in each case.
Consider `CCC(=O)c1c(-c2ccccc2)c2cc(Cl)ccc2c(=O)n1Cc1cc(S(C)(=O)=O)n(CCC(C)(C)O)n1`, for which the “%Inh” value was 0% with PRKCE; 3% in the assay on PRKCH; 23% in the assay with PRKCI; 37% with PRKCQ; 1% in the assay on PRKD1; 4% in the assay with PRKD2. In addition, the “%Inh” value was 0% with PRKD3, 0% in the assay on PRKG1, 21% with PRKG2 and 0% with PRKR.
Take `Nc1n[nH]c2ncc(-c3ccccc3)cc12` [SB-517081]: the “%Inh” value was found to be 16% with PRKCE; 72% with PRKCH; 21% with PRKCI; 3% with PRKCQ; 4% in the assay with PRKD1; 0% in the assay on PRKD2. Besides, the “%Inh” value with PRKD3, in the assay on PRKG1, in the assay on PRKG2 and with PRKR was 0% each time.
Turning to `COc1cc(Nc2nccc(N3CCC(NC(=O)C(C)c4ccc(Cl)cc4)C3)n2)cc(OC)c1OC` (stereo not shown) [GSK1379757], the “%Inh” value is given as 0% in the assay with PRKCE; 14% in the assay with PRKCH; 0% in the assay with PRKCI; 0% in the assay on PRKCQ; 0% in the assay on PRKD1; 0% with PRKD2. Also, the “%Inh” value with PRKD3 came out at 0%; in the assay on PRKG1, 1%; with PRKG2 it was 4%; in the assay with PRKR, 0%.
Consider `Cc1c(Cn2c(C)nn3c(=O)cc(N4CCO[C@H](C)C4)nc23)cccc1C(F)(F)F` [GSK2373690], for which the “%Inh” value is recorded as 0% in the assay with PRKCE; 35% in the assay on PRKCH; 26% in the assay with PRKCI; 17% in the assay on PRKCQ; 0% with PRKD1; 0% in the assay with PRKD2. Besides, the “%Inh” value in the assay on PRKD3 came to 0%; in the assay on PRKG1, 15%; in the assay on PRKG2 it was 0%; in the assay with PRKR, 0%.
Consider `COc1ccc(CNC(=O)NC2CCN(c3ccnc(Nc4ccc(F)cc4)n3)C2)cc1` (stereo not shown) [GSK1379706], for which the “%Inh” value with PRKCE was found to be 27%; with PRKCH it was 12%; with PRKCI, 0%; in the assay on PRKCQ, 15%; in the assay with PRKD1 it was 0%; with PRKD2, 14%. Also, the “%Inh” value was 15% with PRKD3, 0% in the assay on PRKG1, 20% in the assay on PRKG2 and 15% in the assay with PRKR.
Regarding `Cc1ccc(Oc2ccc(Nc3ncnc4cc[nH]c34)cc2C)cn1`, the “%Inh” value in the assay with PRKCE stood at 0%; in the assay on PRKCH, 27%; with PRKCI, 7%; in the assay on PRKCQ, 9%; with PRKD1, 0%; in the assay with PRKD2, 2%. The “%Inh” value was found to be 8% in the assay on PRKD3, 0% in the assay on PRKG1, 23% in the assay on PRKG2 and 8% in the assay with PRKR.
As for `OCCCNc1nccc(-c2c(-c3cccc(C(F)(F)F)c3)nn3cc(C(F)(F)F)ccc23)n1` [GW630813], the “%Inh” value in the assay with PRKCE is reported as 7%; with PRKCH, 10%; in the assay with PRKCI, 0%; in the assay with PRKCQ, 0%; in the assay on PRKD1, 22%; in the assay with PRKD2, 10%. Besides, the “%Inh” value with PRKD3 is recorded as 0%; in the assay with PRKG1 it was 0%; in the assay on PRKG2 it was 0%; in the assay on PRKR, 8%.
On to `CN1C(=O)C(Nc2ccccc2)=C(c2ccccc2)C1=O` [SB-300079], for which the “%Inh” value came out at 16% in the assay on PRKCE; 0% in the assay with PRKCH; 0% in the assay on PRKCI; 0% with PRKCQ; 0% in the assay on PRKD1; 0% in the assay with PRKD2. Moreover, the “%Inh” value in the assay on PRKD3 came to 0%; in the assay with PRKG1, 18%; in the assay with PRKG2, 0%; in the assay with PRKR it was 76%.
Regarding `CC(C)(C)c1ccc(C(=O)Nc2cn3cc(-c4ccccc4)ccc3n2)cc1`, the “%Inh” value is recorded as 5% with PRKCE; 0% with PRKCH; 10% in the assay on PRKCI; 37% in the assay with PRKCQ; 8% with PRKD1; 19% in the assay on PRKD2. Further, the “%Inh” value in the assay with PRKD3 is given as 4%; in the assay on PRKG1, 1%; with PRKG2, 0%; in the assay with PRKR, 0%.
For `COc1cc(OC)cc(-c2cc3cnc(N)nc3nc2NC(=O)NC(C)(C)C)c1`, the “%Inh” value came to 51% with PRKCE; 0% in the assay with PRKCH; 2% in the assay with PRKCI; 0% in the assay with PRKCQ; 0% in the assay with PRKD1; 0% in the assay with PRKD2. In addition, the “%Inh” value with PRKD3 was found to be 0%; with PRKG1, 14%; in the assay with PRKG2, 0%; in the assay on PRKR, 16%.

These data come from PMC5540273 (PLoS ONE, 2017).
